Most compounds without a hit are left out; they make up all but 21% or so of the library.
Pf growth 48h – P. falciparum growth inhibition at 48 hours (one generation) | P. falciparum luciferase growth in erythrocytes, 48 h | Potency, µM (top dose mostly 28.7 µM), without a hit: top-dose activity change, negative = inhibition, hits mostly inhibitors | actives 5.9% (n = 310,000) | AID 504832; active = well fitted inhibition curve with a large enough effect; inconclusive = small, poorly fitted or top-dose-only effect, or another doubt; inactive = no such curve, though single readings can be large or run the other way; note: potency is the fitted concentration of half-maximal effect; % is set by controls: 0 for no effect and ±100 for the full control effect
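Cell-based growth assay: transgenic P. falciparum expressing firefly luciferase, cultured in red cells within RPMI 1640 containing 0.5% w/v Albumax, 24 mM bicarbonate and gentamycin. A drop in luciferase activity indicates inhibition.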
Pf growth 96h – P. falciparum growth inhibition at 96 hours; actives 6.9% (n = 320,000); Potency, µM (highest dose often 28.7 µM), for inactives: at the highest dose activity change, negative = inhibition, hits mostly inhibitors; P. falciparum luciferase reporter growth, 96 h; active = well fitted inhibition curve with a large enough effect; inconclusive = small, poorly fitted or top-dose-only effect, or another doubt; inactive = no such curve, though single readings can be large or run the other way; note: potency is the fitted concentration of half-maximal effect; % is set by controls: 0 for no effect and ±100 for the full control effect
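Cell-based qHTS: luciferase-tagged P. falciparum in erythrocytes (2% hematocrit, 0.05% parasitemia final) incubated with compounds for 96 hours, 37 C, 5% CO2; luciferase detection reagent then added and luminescence measured.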
CHX counter – counter-screen hit for Shiga toxin inhibitors, cycloheximide; cell reporter, cycloheximide protein synthesis inhibition counterscreen; actives 12% (n = 300,000); max response, %; in the data active = max response mostly above about 13%, no sharp cut-off; inactive = mostly below about 14%; note: read at 38.3 µM for the half of the compounds with a filed dose; 0% is about no effect
NS1 inh – blocks influenza NS1 protein function | actives 0.4% (n = 270,000) | Potency, µM (titrated, usually from 46.1 µM), inactives show top-dose activity, positive = more growth; note: potency is the fitted concentration of half-maximal effect; actives are rising curves; nearly all actives have a fitted effect of over 50% in size
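Recovery from NS1-induced slow growth read by OD600 in budding yeast switched to galactose assay medium (pH 6.0, -URA) at 1:100 dilution. Compound 23 nl per well; the matching strain lacking NS1 serves as control.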
Shiga toxin inh – inhibitors of Shiga toxin in Vero cells; Vero cells, Shiga toxin protein synthesis inhibition reporter; inhibition, % at 38.7 µM; actives 9.2% (n = 290,000); AID 2315; in the data active = inhibition mostly above about 28%, no sharp cut-off; inactive = mostly below about 43%; note: 0% is about no effect
SARS PLP yeast – inhibitors of SARS-CoV papain-like protease in yeast | actives 0.19% (n = 330,000) | AID 485353 | Potency, µM (highest dose often 32.9 µM), for the others: at the top dose activity, positive = growth rescue, actives largely listed as activators | S. cerevisiae expressing SARS-CoV PLpro, growth rescue; note: potency is the fitted concentration of half-maximal effect; 0% is about no effect; nearly all actives have a fitted effect of over 55% in size
Starred values were filed as active, the others as inactive; ? = inconclusive; . = no result shown; [ ] = remark or other dose. Unless noted, calls come from the whole dose curve.

SMILES	Pf growth 48h	Pf growth 96h	CHX counter	NS1 inh	Shiga toxin inh	SARS PLP yeast
c1ccc(Cn2nnc3c(N4CCCCCC4)ncnc32)cc1	?	?	0	-130%	11	-14%
CCCC(=O)c1ccc(N2CCC(C)CC2)c(F)c1	42%	-15%	43*	-4%	60*	-14%
CS(=O)(=O)NCCOc1ccc(S(=O)(=O)NCCOc2ccccc2)cc1	10µM*	31%	8	.	-23	1%
Cc1ccc(S(=O)(=O)N2CCC(C(=O)OCC(=O)N(Cc3ccccc3)C(C)(C)C)CC2)cc1C	?	-24%	.	.	.	-2%
O=c1c(CN2CCN(Cc3ccccc3)CC2)coc2ccc(Cl)cc12	30%	42%	18	-12%	28	-3%
O=[N+]([O-])c1ccc(N2CCN(c3ccccc3F)CC2)nc1	-11%	82%	1	8%	4	0%
NS(=O)(=O)c1ccc(NC(=O)NC2CCCCC2)cc1	9%	.	9	2%	6	3%
COc1cc(OC)cc(-c2c(-c3cccs3)c3cc(-c4ccc5[nH]ccc5c4)ccc3n2C)c1	6.6µM*	2.3µM*	.	.	.	2%
CC(=O)CSc1cc(C)nc2c(-c3ccccc3)c(C)nn12	45%	-27%	-1	-1%	-2	0%
CN(Cc1c(F)cccc1Cl)C(=O)c1ccc2ccccc2n1	3%	19%	4	6%	12	-10%
O=C(Nc1ccccc1)Nc1ccc(F)cc1F	84%	-1%	40*	-7%	96*	-1%
COc1ccc(-c2cnnc(N/N=C/c3ccc(O)c(O)c3)n2)cc1	1.7µM*	63%	30*	3%	32	28%
CC(=O)Cc1cc(O)c2ccccc2c1OC(=O)c1ccccc1	13µM*	10%	-2	-5%	20	-1%
Cc1ccc(C)c(NC(=O)c2cc(-c3ccccc3)nn2-c2ccccc2)c1	?	?	6	-8%	-3	-31%
Cc1cc(OCC(F)(F)C(F)(F)C(F)(F)C(F)F)nc(N)n1	?	48%	46*	7%	78*	5%
COC(=O)c1c(NC(=O)CN2CCC3(O)CCCCC3C2c2ccccc2OC)sc(C)c1C (configuration not stated)	5.2µM*	?	6	-14%	-1	-29%
Cc1ccc(NCCc2ccc(C)nc2)cc1	.	149%	12	-1%	-11	-2%
COc1ccc(C2(C)NC(=O)N(CC(=O)Nc3c(C)n(C)n(-c4ccccc4)c3=O)C2=O)cc1 (configuration not stated)	9%	26%	.	.	.	1%
CC(C)(C)c1ccc(-c2nc3cc(N)ccc3o2)cc1	253%	?	51*	-1%	94*	-13%
COc1ccc(NS(=O)(=O)c2cccc(C(=O)N/N=C/c3cn(-c4ccccc4)nc3-c3ccc(OC)cc3)c2)cc1	2.3µM*	?	9	1%	5	0%
O=C(O)Cn1c(C(F)(F)F)nc2ccccc21	16%	-7%	-5	8%	-6	.
COc1c(O[C@H]2O[C@@H](CO)[C@@H](O)[C@@H](O)[C@@H]2O)cc2c(c1OC)-c1ccc(SC)c(=O)cc1[C@H](NC(C)=O)CC2	4%[12.8 µM]	-2%[12.8 µM]	.	.	.	.
CC(=O)N(c1ccccc1)c1nc(C)cc(C)c1C#N	-2%	3%	-4	-6%	8	12%
CCOC(=O)C1CCN(C(=O)c2cc3c(s2)-c2ccccc2OC3)CC1	61%	-13%	21*	-23%	40*	-5%
